The full data set covers some 21,000 targets. This sample favours those with the largest changes.
compound: CC1Cc2ccccc2N1C(=O)C1CCCN(C1)C(=O)CCl (mixture of isomers) [TRIM25 ligand 11 (diastereomer mixture)]; test: probe-labelled cysteine peptide fold change vs DMSO (competition) (log2 fold change); higher = less target engagement (more negative = stronger competition); settings: 50 µM; THP-1; incubation time: 4 h
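Note: competitive chemoproteomic profiling in live THP-1 cells with an iodoacetamide desthiobiotin (IA-DTB) probe, comparing probe-labelled peptide intensities in compound-treated cells against DMSO-treated controls.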

UniProt Q8N8K9, sequence (Q8N8K9 whole entry): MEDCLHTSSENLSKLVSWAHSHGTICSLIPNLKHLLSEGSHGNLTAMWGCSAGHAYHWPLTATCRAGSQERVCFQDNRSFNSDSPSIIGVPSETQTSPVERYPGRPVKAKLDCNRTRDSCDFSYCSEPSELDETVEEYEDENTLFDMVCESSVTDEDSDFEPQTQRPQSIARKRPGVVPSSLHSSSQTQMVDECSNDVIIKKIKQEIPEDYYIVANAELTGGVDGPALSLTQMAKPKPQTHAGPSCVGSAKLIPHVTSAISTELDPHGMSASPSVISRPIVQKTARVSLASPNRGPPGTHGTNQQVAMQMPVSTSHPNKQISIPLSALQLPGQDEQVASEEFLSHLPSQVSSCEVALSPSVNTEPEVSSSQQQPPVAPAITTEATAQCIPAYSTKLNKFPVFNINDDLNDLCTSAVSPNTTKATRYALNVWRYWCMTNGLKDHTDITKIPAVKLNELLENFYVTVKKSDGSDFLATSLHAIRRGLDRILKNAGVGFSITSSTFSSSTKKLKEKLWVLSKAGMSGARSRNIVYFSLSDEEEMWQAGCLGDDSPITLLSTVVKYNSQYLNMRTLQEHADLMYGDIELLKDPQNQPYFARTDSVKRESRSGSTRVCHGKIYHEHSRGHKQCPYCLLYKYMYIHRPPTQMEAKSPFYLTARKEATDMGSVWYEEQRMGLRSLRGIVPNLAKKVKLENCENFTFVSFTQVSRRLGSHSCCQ
UniProt P52294, sequence (P52294 whole entry, looked up): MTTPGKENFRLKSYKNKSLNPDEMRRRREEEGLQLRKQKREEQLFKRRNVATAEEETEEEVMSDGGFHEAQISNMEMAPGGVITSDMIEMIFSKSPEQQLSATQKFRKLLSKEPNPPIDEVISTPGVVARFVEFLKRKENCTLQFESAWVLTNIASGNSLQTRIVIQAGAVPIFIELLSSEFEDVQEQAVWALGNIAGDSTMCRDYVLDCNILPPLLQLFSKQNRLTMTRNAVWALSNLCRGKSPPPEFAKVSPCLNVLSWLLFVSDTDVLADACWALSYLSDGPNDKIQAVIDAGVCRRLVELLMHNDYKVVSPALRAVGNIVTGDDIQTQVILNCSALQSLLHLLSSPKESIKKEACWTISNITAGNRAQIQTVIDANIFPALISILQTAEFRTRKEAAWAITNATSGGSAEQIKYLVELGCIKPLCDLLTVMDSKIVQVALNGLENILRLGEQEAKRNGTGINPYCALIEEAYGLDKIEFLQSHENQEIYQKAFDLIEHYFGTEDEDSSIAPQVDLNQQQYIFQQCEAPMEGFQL
UniProt Q53HC5, sequence (Q53HC5 whole entry, looked up): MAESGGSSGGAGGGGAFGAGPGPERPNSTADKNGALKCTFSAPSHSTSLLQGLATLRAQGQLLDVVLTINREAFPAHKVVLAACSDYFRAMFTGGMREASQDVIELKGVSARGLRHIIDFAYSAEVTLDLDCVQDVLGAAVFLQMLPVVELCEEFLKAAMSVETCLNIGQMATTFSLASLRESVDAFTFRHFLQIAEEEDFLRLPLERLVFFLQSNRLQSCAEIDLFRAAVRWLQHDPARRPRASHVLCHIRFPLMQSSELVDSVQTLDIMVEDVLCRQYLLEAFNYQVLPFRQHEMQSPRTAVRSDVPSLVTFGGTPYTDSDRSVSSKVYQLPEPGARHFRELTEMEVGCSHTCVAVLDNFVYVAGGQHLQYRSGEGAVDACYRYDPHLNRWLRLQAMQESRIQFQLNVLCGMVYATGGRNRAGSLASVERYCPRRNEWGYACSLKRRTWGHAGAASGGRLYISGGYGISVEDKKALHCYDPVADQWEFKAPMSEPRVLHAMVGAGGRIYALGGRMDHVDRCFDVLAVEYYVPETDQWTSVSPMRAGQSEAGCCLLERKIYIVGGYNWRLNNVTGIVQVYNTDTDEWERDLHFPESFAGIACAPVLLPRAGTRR
UniProt P48059, sequence (P48059 whole entry, looked up): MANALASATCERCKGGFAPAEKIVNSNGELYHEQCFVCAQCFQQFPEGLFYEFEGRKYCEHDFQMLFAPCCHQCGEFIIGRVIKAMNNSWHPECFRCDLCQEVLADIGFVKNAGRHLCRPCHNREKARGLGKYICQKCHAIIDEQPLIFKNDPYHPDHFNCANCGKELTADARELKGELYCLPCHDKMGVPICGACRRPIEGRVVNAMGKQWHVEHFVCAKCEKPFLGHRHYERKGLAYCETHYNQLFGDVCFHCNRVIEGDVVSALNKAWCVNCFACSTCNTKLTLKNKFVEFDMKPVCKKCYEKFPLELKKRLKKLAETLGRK
UniProt Q9NZM3, sequence (Q9NZM3 whole entry, looked up): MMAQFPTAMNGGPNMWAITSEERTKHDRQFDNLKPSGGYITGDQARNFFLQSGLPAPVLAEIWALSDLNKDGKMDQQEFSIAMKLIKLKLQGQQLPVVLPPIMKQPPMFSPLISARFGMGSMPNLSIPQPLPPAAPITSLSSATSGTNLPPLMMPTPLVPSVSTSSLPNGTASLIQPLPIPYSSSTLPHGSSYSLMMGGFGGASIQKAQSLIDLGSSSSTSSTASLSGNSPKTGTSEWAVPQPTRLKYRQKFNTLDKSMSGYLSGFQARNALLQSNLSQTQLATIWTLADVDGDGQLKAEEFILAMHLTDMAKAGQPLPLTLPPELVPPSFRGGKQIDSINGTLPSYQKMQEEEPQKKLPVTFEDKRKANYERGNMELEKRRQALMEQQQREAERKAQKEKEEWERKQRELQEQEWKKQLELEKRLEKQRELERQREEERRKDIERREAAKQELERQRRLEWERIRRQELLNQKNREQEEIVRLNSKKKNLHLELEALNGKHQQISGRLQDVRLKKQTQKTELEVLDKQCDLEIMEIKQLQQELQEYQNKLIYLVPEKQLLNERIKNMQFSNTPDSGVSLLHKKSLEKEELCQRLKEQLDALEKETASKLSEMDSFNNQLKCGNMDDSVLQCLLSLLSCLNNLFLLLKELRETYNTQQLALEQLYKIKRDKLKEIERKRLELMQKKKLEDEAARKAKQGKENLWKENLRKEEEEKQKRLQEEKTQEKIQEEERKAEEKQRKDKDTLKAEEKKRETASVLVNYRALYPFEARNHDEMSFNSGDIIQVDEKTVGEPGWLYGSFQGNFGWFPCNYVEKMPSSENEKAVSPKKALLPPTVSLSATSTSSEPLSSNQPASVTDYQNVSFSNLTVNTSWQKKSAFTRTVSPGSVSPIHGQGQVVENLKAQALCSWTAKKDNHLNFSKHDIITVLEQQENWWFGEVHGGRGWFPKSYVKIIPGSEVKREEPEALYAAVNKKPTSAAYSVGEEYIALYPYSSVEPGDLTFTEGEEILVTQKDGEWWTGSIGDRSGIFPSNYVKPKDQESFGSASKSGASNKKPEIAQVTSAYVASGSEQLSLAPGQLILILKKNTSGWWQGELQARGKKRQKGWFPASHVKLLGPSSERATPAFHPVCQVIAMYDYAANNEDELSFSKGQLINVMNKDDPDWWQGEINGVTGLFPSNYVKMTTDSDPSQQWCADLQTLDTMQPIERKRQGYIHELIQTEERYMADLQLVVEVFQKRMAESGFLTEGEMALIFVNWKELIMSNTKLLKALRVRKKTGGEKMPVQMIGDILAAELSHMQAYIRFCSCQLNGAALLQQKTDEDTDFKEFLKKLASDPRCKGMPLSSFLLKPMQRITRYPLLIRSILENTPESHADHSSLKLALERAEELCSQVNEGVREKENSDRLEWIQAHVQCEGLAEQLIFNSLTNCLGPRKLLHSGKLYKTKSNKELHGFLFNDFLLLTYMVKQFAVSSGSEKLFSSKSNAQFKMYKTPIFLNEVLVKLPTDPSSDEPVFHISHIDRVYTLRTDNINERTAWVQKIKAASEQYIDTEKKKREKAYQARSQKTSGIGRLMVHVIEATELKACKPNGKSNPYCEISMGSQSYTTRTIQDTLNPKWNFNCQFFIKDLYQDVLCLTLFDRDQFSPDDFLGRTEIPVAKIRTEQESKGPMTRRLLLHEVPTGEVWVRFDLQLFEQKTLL
UniProt Q9Y496, sequence (Q9Y496 whole entry): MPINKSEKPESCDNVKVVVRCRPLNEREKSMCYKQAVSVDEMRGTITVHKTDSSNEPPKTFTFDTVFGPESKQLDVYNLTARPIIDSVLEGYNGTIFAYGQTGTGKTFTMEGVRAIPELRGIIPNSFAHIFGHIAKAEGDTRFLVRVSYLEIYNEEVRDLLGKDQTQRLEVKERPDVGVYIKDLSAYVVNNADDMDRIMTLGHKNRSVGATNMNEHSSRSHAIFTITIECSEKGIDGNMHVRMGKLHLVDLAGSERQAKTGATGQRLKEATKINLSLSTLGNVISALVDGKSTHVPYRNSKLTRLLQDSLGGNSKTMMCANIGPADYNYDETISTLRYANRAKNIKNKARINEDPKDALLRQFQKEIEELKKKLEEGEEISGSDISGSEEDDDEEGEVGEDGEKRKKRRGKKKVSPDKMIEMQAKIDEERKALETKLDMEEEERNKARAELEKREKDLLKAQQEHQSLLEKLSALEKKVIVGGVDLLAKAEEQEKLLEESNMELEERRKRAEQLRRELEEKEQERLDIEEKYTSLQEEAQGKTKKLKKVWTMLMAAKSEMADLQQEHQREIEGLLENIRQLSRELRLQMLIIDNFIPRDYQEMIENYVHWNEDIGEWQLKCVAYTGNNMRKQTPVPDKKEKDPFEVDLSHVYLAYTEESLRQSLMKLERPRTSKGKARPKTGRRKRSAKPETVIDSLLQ
UniProt Q14653, sequence (Q14653 whole entry): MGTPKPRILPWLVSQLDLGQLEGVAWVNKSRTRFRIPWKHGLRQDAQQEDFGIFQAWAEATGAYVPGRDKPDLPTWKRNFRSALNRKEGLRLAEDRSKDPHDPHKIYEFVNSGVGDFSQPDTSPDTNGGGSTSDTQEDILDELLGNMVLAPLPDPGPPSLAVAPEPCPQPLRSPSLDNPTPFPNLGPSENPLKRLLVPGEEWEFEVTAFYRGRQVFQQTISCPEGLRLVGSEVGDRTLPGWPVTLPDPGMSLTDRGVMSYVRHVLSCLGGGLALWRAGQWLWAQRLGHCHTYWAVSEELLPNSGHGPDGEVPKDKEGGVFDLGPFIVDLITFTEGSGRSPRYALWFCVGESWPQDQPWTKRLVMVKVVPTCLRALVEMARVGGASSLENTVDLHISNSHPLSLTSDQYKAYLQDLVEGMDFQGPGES

Point of comparison: “KIF3A_Q9Y496_230_SHAIFTITIECSEK (UniProt Q9Y496)”, “probe-labelled cysteine peptide fold change” value -0.0259. Against it:
- ITGB2_P05107_386_VTYDSFCSNGVTHR (UniProt P05107) — lower, -0.0395
- LIG3_P49916_499_KCPNGMFSEIKYDGER (UniProt P49916) — higher, 0.59
- KIAA1958_Q8N8K9_246_PKPQTHAGPSCVGSAK (UniProt Q8N8K9) — lower, -0.293
- IKBKB_O14920_524_EMEQAVELCGR (UniProt O14920) — higher, 0.0969
- KIF22_Q14807_201_VLDLLDPASGDLVIREDCR (UniProt Q14807) — lower, -0.158
- KPNA1_P52294_424_YLVELGCIK (UniProt P52294) — higher, 0.184
- KLHL26_Q53HC5_383_SGEGAVDACYR (UniProt Q53HC5) — higher, 0.211
- ITGB2_P05107_481_NCECQTQGR (UniProt P05107) — lower, -0.216
- ITSN2_Q9NZM3_1429_ENSDRLEWIQAHVQCEGLAEQLIFNSLTNCLGPR (UniProt Q9NZM3) — lower, -0.633
- LIMS3_P0CW19-2_121+132_KYCEHDFQMLFAPCCHQCGEFIIGR<|>LIMS1_P48059_59+70_KYCEHDFQMLFAPCCHQCGEFIIGR (UniProt P48059+P0CW19) — lower, -0.291
- INPP5F_Q9Y2H2_725_DTLQCIAEMLQITK (UniProt Q9Y2H2) — higher, 0.242
- INTS6L_Q5JSJ4_745_NCSLSVDDQK (UniProt Q5JSJ4) — higher, -0.0158
- LRRC8C_Q8TDW0_599_MTNLTELELVHCDLER (UniProt Q8TDW0) — higher, 0.0824
- LANCL2_Q9NS86_367_GYGICHGTAGNGYSFLSLYR (UniProt Q9NS86) — lower, -0.0445
- IGF2R_P11717_1783_TSECDFVFEWETPVVCPDEVR (UniProt P11717) — lower, -0.672
- IVD_P26440_136_ASGAVGLSYGAHSNLCINQLVR (UniProt P26440) — lower, -0.151
- KDM3A_Q9Y4C1_814_PACPASTSPLNWLADLTSGNVNK (UniProt Q9Y4C1) — lower, -0.377
- LIMS1_P48059_193+196_MGVPICGACR (UniProt P48059) — lower, -0.114
- LPXN_O60711_155_GHCASCQK (UniProt O60711) — higher, 0.145
- IARS2_Q9NSE4_819_SCQTALVEILDVIVR (UniProt Q9NSE4) — lower, -0.107
- LGALS1_P09382_3_ACGLVASNLNLKPGECLR (UniProt P09382) — lower, -0.246
- KNTC1_P50748_911_IIDLIDREQGEDCLLLLK (UniProt P50748) — higher, 0.137
- IGF2R_P11717_149_TLGTPEFVTATECVHYFEWR (UniProt P11717) — lower, -0.305
- IRF3_Q14653_267_HVLSCLGGGLALWR (UniProt Q14653) — higher, 0.346
- LGALS1_P09382_17_ACGLVASNLNLKPGECLR (UniProt P09382) — lower, -0.0291
